Records with an inconclusive call do not appear. The source made the active and inactive calls.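 How the source made its calls, unless noted: active means viability increase at or above a cutoff of the median across tested compounds plus 3 SD (cut at about 8.5% in these data, passing the limit was not always enough); inconclusive means some gains above the cutoff, reason not given; inactive means the rest.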
Key:
[1] = reducers of endogenous Her2 protein level, primary screen, SKBR3 breast tumor cells, AlphaScreen, ATP viability (AID 461;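 active means Her2 level under about 52% in both replicate screens, with viability over 70% of control, limit read from the data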;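 on Her2 level: lower value means less Her2 protein in the cells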;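 on viability: percent of carrier control wells set as 100% viability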); settings: 18-24 h, measured here: SKBR3 viability, ATP luminescence, at 10 µM
[2] = target: Receptor tyrosine-protein kinase erbB-2 (Homo sapiens) (UniProt P04626); assay: as above; settings: 18-24 h, at 10 µM, stronger effect = lower value
[3] = SK-BR-3 cell growth inhibitors, pilot screen, 24 h, human (AID 572;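 active means viability at or below 10% of carrier control in both of two separate runs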;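 further: compound exposure lasted between 18 and 24 h rather than exactly 24 h; 100% = carrier-treated control wells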); settings: SK-BR-3 viability, CellTiter-Glo luminescence, at 10 µM, stronger effect = lower value
[4] = HUVEC growth inhibition – cell-based, human, primary screen (AID 575;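 active means viability at or below 30% in both replicate assays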;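 further: 100% = median of untreated cell wells with 0.1% DMSO on each plate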); settings: HUVEC proliferation, CellTiter-Glo luminescence, 72 h; at 10 µM; stronger effect = lower value
[5] = growth inhibitors of H69AR lung tumor, primary screen, human, duplicate replicates (AID 580;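 active means viability at or under a set limit in both replicates, limit being median viability minus 3 SD, cut at about 48% in these data, passing the limit was not always enough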;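 further: 100% = mean luminescence of untreated wells and 0% = no signal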); settings: H69AR lung tumor cells viability, ATP luminescence, 72 h; at 10 µM; stronger effect = lower value
[6] = reversal of MRP1-mediated doxorubicin resistance, pilot screen, H69AR cells, doxorubicin co-treatment (AID 601;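 active means viability loss from added drug above about 55%, and viability with drug at most 40%, in both replicates, limit read from the data, passing the limit was not always enough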); settings: CellTiter-Glo, 72 h, at 10 µM; for differential viability (reversal): stronger effect = higher value
[7] = 384-well plate pilot, post-Golgi transport modulator project, inhibition of yeast transport mutant growth (AID 636; in the data active means inhibition above about 31%); settings: absorbance 615 nm, about 18 h, stronger effect = higher value
[8] = growth suppression of yeast trafficking mutant, preliminary HTS, modulators of trafficking downstream of Golgi apparatus project, 1536-format plate, OD 615 nm (AID 637; in the data active means inhibition above about 30%); settings: yeast transport mutant growth, absorbance 615 nm, 18 h; stronger effect = higher value
[9] = OD615 S. cerevisiae growth inhibition, permissive medium, pilot counter-assay, permissive growth control for S. cerevisiae lifespan shortening project (AID 705;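 active means growth inhibition above 25% in both replicates, a cutoff set 3 SD above the mean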); settings: OD615, 24 h, at 10 µM, stronger effect = higher value
[10] = Restrictive medium S. cerevisiae growth inhibition, OD615, pilot screen of yeast lifespan reduction project, restrictive growth control (AID 706;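 active means growth inhibition above a set limit, 3 SD over mean compound inhibition, in both replicates, cut at about 43% in these data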;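 further: modified DeaD lifespan yeast strain shifted to restrictive glucose medium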); settings: OD615, 48 h, at 10 µM, stronger effect = higher value
[11] = viability gain of MRP-1-high H69AR cells under doxorubicin, pilot screen, MRP-1 activator project, CellTiter-Glo, duplicate (AID 807); settings: H69AR viability with doxorubicin, CellTiter-Glo luminescence; at 10 µM; stronger effect = higher value;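 further: compound pretreatment 18-22 h then 72 h combined with doxorubicin; 0% = doxorubicin alone and 100% = vehicle without doxorubicin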
[12] = growth suppression of beta-catenin knockout HCT116, pilot screen, human colon tumor cells (AID 823;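 active means cell viability at or below a set limit in both duplicate runs, the limit being the all-compound median minus 4 SD, cut at about 23% in these data, passing the limit was not always enough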;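 further: 0% = wells killed by 20 µM Hyamine and 100% = untreated DMSO cell wells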); settings: CellTiter-Glo, 60 h, at 10 µM, stronger effect = lower value
[13] = inhibitors of the yeast RAM network, pilot screen, dse1pr::URA3 reporter, 5-FOA selection (AID 869;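 active means inhibition over a set limit, the all-compound mean plus 3 SD, in both replicate runs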;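 further: 0% = DMSO wells with no growth and 100% = 10 µM 1-NA-PP1 with full growth; RAM network block rescues cells from 5-FOA so hits raise OD615 growth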); settings: S. cerevisiae dse1pr::URA3 5-FOA growth, OD615, 2 d; at 10 µM; stronger effect = higher value; strain carries analog-sensitive mutant Cbk1 kinase
[14] = RAM signaling pathway blockade in yeast – S. cerevisiae, Pdr1DBD-CYC8 efflux-inhibited sensitized strain, primary screen (AID 1298;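 active means RAM network inhibition above 8.4% in each of two replicates, 3 SD over the compound average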;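 further: 0% = DMSO untreated cells without growth and 100% = 10 µM 1-NA-PP1 full growth; higher means more yeast growth rescued from 5-FOA killing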); settings: S. cerevisiae cbk1-as DSE1-URA3 strain, 5-FOA growth OD615, 2 d; at 50 µM; stronger effect = higher value
[15] = growth suppression of PTEN-deleted HCT116, pilot screen, cell-based, HCT116 clonal line, CellTiter-Glo (AID 824;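 active means viability at or below 27.92% in each of two runs, the all-compound median minus 4 SD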;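 further: 0% = 20 µM Hyamine control and 100% = vehicle cell control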); settings: 60 h, at 10 µM, stronger effect = lower value
[16] = H69AR cells + 2 uM doxorubicin, measured here: viability with 2 uM doxorubicin, stronger effect = lower value
[17] = H69AR cells, compound alone cytotoxicity

Chain of Receptor tyrosine-protein kinase erbB-2 (Homo sapiens) (P04626 whole entry, looked up): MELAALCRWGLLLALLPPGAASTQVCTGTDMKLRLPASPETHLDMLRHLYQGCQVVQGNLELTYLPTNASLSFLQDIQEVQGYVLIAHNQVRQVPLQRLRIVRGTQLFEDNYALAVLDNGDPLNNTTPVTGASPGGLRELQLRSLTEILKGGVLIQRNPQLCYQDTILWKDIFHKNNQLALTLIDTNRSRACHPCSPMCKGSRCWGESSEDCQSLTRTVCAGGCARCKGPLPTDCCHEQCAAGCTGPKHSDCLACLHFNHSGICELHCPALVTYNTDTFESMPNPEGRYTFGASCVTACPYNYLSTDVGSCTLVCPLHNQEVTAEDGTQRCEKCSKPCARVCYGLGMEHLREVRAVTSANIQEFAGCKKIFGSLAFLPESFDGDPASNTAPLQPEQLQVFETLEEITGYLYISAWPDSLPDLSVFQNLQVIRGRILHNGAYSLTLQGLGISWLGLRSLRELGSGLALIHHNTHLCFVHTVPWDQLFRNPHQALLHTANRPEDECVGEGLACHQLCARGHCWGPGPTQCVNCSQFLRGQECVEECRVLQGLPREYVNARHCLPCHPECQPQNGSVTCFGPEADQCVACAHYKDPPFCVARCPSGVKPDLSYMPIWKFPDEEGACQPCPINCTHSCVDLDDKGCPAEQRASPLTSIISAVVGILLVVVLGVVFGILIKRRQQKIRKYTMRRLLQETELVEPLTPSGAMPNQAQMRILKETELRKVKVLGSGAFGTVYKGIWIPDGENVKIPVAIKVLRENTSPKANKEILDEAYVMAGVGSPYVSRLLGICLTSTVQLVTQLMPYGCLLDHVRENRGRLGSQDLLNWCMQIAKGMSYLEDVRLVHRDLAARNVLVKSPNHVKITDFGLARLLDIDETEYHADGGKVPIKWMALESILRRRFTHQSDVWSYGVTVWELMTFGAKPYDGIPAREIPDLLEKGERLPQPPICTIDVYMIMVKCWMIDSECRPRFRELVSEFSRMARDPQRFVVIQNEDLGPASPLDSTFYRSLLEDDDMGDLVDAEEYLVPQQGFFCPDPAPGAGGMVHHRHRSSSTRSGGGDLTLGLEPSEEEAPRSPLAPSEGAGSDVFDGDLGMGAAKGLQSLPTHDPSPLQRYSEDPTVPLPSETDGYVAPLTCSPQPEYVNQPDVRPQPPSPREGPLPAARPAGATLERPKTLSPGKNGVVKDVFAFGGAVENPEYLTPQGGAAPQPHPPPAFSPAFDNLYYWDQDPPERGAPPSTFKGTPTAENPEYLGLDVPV

Cc1[nH]nc2c1C(C1CC=CCC1)C(C#N)=C(N)O2 (stereo unspecified)
inactive: Her2 level [2] 80% | viability [3] 102% | viability [4] 63.5% | viability [5] 96% | differential viability (reversal) ([6]; H69AR cells + 2 uM doxorubicin) 0.85% | inhibition [7] 0.65% | inhibition [8] -9.17% | growth inhibition [9] 1.72% | growth inhibition [10] 1.64% | viability increase [11] -5.29% | inhibition [13] 3.08% | RAM network inhibition [14] -0.5%
102%: viability [1]
active: viability [12] 17.6%
95.1%: viability [6, 16]
96%: viability [6, 17]

CCOc1ccc(-c2nnc(N(CC)C(=O)C3CCC3)s2)cc1
87.5%: viability [1]
inactive: Her2 level [2] 72% | viability [3] 87.5% | viability [4] 98.5% | viability [5] 83.7% | differential viability (reversal) ([6]; H69AR cells + 2 uM doxorubicin) 5.45% | inhibition [7] -4.21% | inhibition [8] -3.97% | growth inhibition [9] -4.38% | growth inhibition [10] 7.03% | viability increase [11] -1.68% | viability [15] 84.6% | inhibition [13] 0.825% | RAM network inhibition [14] 0.26%
78.3%: viability [6, 16]
83.7%: viability [6, 17]

CCOC(=O)c1cc2c(=O)n3ccccc3nc2n(CCCOC)c1=NC(=O)C(C)(C)C
83.7%: viability [6, 17]
91%: viability [1]
inactive: Her2 level [2] 92% | viability [3] 91% | viability [4] 105% | viability [5] 83.7% | differential viability (reversal) ([6]; H69AR cells + 2 uM doxorubicin) 23.1% | inhibition [7] -7.4% | inhibition [8] -3.17% | growth inhibition [9] -11% | growth inhibition [10] 7.96% | viability increase [11] -2.09% | viability [15] 91.4% | inhibition [13] 2.98% | RAM network inhibition [14] 2.11%
60.6%: viability [6, 16]

CCn1c(NC(=O)c2cccc(Cn3cc(Cl)cn3)c2)nc2ccccc21
inactive: Her2 level [2] 75% | viability [3] 93.5% | viability [4] 69% | differential viability (reversal) ([6]; H69AR cells + 2 uM doxorubicin) -8.54% | inhibition [7] -0.53% | inhibition [8] 0.16% | growth inhibition [9] -10.1% | growth inhibition [10] 7.82% | viability increase [11] -0.12% | viability [12] 40.3% | viability [15] 40.1% | inhibition [13] 0.95% | RAM network inhibition [14] 4.07%
65.1%: viability [6, 16]
93.5%: viability [1]
56.5%: viability [6, 17]

O=C(Cn1ncc2c1-c1ccccc1OC2)N1CCc2ccccc21
84.3%: viability [6, 17]
inactive: Her2 level [2] 100% | viability [3] 83.5% | viability [4] 96.2% | viability [5] 84.3% | differential viability (reversal) ([6]; H69AR cells + 2 uM doxorubicin) -0.91% | inhibition [7] 0.51% | inhibition [8] -5.33% | growth inhibition [10] -6.7% | viability increase [11] -0.77% | viability [12] 93.4% | viability [15] 88.4% | inhibition [13] -0.23% | RAM network inhibition [14] 6.41%
85.2%: viability [6, 16]
83.5%: viability [1]

CC(C)CCSc1nc2c(c(=O)[nH]c(=O)n2C)n1CCCc1ccccc1
50%: viability [6, 17]
inactive: Her2 level [2] 71% | viability [3] 87.5% | viability [4] 46.7% | differential viability (reversal) ([6]; H69AR cells + 2 uM doxorubicin) -8.95% | inhibition [7] -3.73% | inhibition [8] 4.17% | growth inhibition [9] -11.8% | growth inhibition [10] -9.37% | viability increase [11] -4.55% | viability [12] 68.8% | viability [15] 59.1% | inhibition [13] 3.84% | RAM network inhibition [14] 9.02%
58.9%: viability [6, 16]
87.5%: viability [1]

CCn1c2ccccc2c2cc(Nc3cc(C)nc4ncnn34)ccc21
57.4%: viability [6, 16]
inactive: viability [3] 93% | differential viability (reversal) ([6]; H69AR cells + 2 uM doxorubicin) -28% | inhibition [7] -1.6% | inhibition [8] 0% | viability increase [11] -7.76% | inhibition [13] -0.255% | RAM network inhibition [14] -1.23%
29.4%: viability [6, 17]
active: Her2 level [2] 49% | viability [4] 18.1% | viability [5] 29.4% | growth inhibition [10] 72.4% | viability [15] 12.2%
93%: viability [1]

CC1CCN(Cc2ccc(NC(=O)C3CCN(c4nnc(-n5cccc5)s4)CC3)cc2)CC1
78.5%: viability [6, 17]
79.5%: viability [6, 16]
active: viability [4] 4.64%
86.5%: viability [1]
inactive: Her2 level [2] 90.5% | viability [3] 86.5% | viability [5] 78.5% | differential viability (reversal) ([6]; H69AR cells + 2 uM doxorubicin) -1.01% | inhibition [7] -4.27% | inhibition [8] 1.33% | growth inhibition [9] 3.76% | growth inhibition [10] 2.38% | viability increase [11] -2.95% | inhibition [13] 0.695% | RAM network inhibition [14] 4.34%

Cc1ccc2oc(=O)c3cnn(CC(=O)N4CCCCC4C)c3c2c1 (stereo unspecified)
inactive: Her2 level [2] 108% | viability [3] 91.5% | viability [4] 103% | viability [5] 89.2% | inhibition [7] -0.27% | inhibition [8] 2.62% | growth inhibition [9] -9.82% | growth inhibition [10] -6.86% | viability increase [11] -3.34% | viability [12] 84.1% | viability [15] 87.1% | inhibition [13] 3.4% | RAM network inhibition [14] 0.87%
91.5%: viability [1]

O=C(CSC1=NCCS1)NCc1ccco1
88.8%: viability [6, 16]
84%: viability [1]
active: growth inhibition [10] 47.7%
inactive: Her2 level [2] 108% | viability [3] 84% | viability [4] 80.6% | viability [5] 90.1% | differential viability (reversal) ([6]; H69AR cells + 2 uM doxorubicin) 1.28% | inhibition [7] -0.54% | inhibition [8] 26.5% | growth inhibition [9] 6.88% | viability increase [11] -3.56% | viability [15] 100% | inhibition [13] 2.73% | RAM network inhibition [14] 3.89%
90.1%: viability [6, 17]
